# From PubChem BioAssay (NCATS)
# Records with an inconclusive call do not appear. Unmarked numbers belong to inactive results. Active and inactive are the calls of the source. Calls follow the shape of the full dose curve; tested in HEK293 reporter line.
# Assay: qHTS for Inhibitors of the Functional Ribonucleoprotein Complex (vRNP) of Lassa (LASV) Arenavirus: LASV Primary Screen - GLuc reporter signal (AID 1347082); also: nearly all actives have a fitted effect of over 60% in size
# Conditions: LASV minigenome vRNP, Gaussia luciferase reporter; series mostly up to 57.5 µM; activity change, negative = inhibition: at the top concentration
# % is scaled to controls: 0 for no effect and ±100 for the full control effect.
SMILES,"activity change, negative = inhibition [%]",Potency
NC(=O)CC[C@@H](N)C(=O)O,-3.94,
NC(N)=N/N=C/c1c(Cl)cccc1Cl,-7.67,
CCn1c(=O)c2c(nc(C=Cc3ccc(OC)c(OC)c3)n2C)n(CC)c1=O,-0.268,
CC[N+](CC)(CC)CCOC(=O)C(C1CCCC1)C1CCCC1,4.67,
CCN(CC)CC(=O)Nc1c(C)cccc1C(=O)OC,-0.39,
Cc1cc(=O)oc2cc(O)ccc12,,inactive
CCCC(C(=O)OCCN(CC)CC)(c1ccccc1)c1ccccc1,,inactive
O=C(Nc1ccc(S(=O)(=O)N2CCOCC2)cc1)c1cc(Cl)ccc1NS(=O)(=O)c1ccc(Cl)s1,-12.7,
NCC1CCC(C(=O)Oc2ccc(CCC(=O)O)cc2)CC1 (stereo not drawn),1.03,
O=C(OCc1ccccc1)c1ccc(O)cc1,-20.6,
CC(=O)[C@H]1CC[C@H]2[C@@H]3CC=C4C[C@@H](O)CC[C@]4(C)[C@H]3CC[C@]12C,,inactive
O=C(O)[C@H](O)[C@@H](O)[C@H](O[C@@H]1O[C@H](CO)[C@H](O)[C@H](O)[C@H]1O)[C@H](O)CO,9.45,
O=C(NCC1CN(c2ccc(N3CCOCC3=O)cc2)C(=O)O1)c1ccc(Cl)s1 (stereo not drawn),,inactive
CCOC(=O)N1CCC(Nc2ccc(Cl)cc2N)CC1,-33.5,
CN1CCN(C2=Nc3cc(F)ccc3Cc3ccccc32)CC1,-7.85,
CCOc1ccc(NC(C)=O)cc1,7.74,
CC(C)(C)C(=O)C(Oc1ccc(Cl)cc1)n1ccnc1 (stereo not drawn),-0.938,
Fc1ccc(C(c2ccc(F)cc2)N2CCN(C/C=C/c3ccccc3)CC2)cc1,-1.51,
Cn1cc(C(=O)[C@@H]2CCc3nc[nH]c3C2)c2ccccc21,-0.0868,
O=C(O)CNC(=O)c1ccccc1I,8.09,

SMILES,"activity change, negative = inhibition [%]",Potency
CN(C)CCN1C(=O)c2ccccc2N(C)c2ccccc21,-1.72,
CCCCCN(CCCCC)C(=O)C(CCC(=O)O)NC(=O)c1ccc(Cl)c(Cl)c1 (stereo not drawn),,inactive
Cc1nc2sccn2c(=O)c1CCN1CCC(=C(c2ccc(F)cc2)c2ccc(F)cc2)CC1,,inactive
CCC1NC(=O)c2cc(S(N)(=O)=O)c(Cl)cc2N1 (stereo not drawn),3.21,
CCCc1ncc(C(=O)O)s1,23.7,
C[C@]12CC[C@@H]3c4ccc(O)cc4CC[C@H]3[C@@H]1C[C@@H](O)[C@@H]2O,-14.8,
Cc1ccc(Nc2c(F)cccc2Cl)c(CC(=O)O)c1,-10.9,
CC(C)(C)c1nnc(NS(=O)(=O)c2ccc(N)cc2)s1,0.715,
CN(C)C(=O)Nc1ccc(Cl)c(Cl)c1,-11.7,
O=C1C(CCS(=O)c2ccccc2)C(=O)N(c2ccccc2)N1c1ccccc1 (stereo not drawn),-3.6,
C[C@H](CCC(=O)O)[C@H]1CC[C@H]2[C@@H]3C(=O)C[C@@H]4CC(=O)CC[C@]4(C)[C@H]3CC(=O)[C@]12C,-1.66,
c1cnc(N2CCN(Cc3ccc4c(c3)OCO4)CC2)nc1,,inactive
c1ccc2c(c1)CCc1ccccc1N2,-0.82,
CCCOC(=O)c1ccc(N)cc1,0.508,
CC1=C(CC(=O)O)c2cc(F)ccc2/C1=C\c1ccc(S(C)=O)cc1 (stereo not drawn),,inactive
CC1CC(=O)NN=C1c1ccc(NCC(C)(C)NCC(O)COc2cc(Cl)ccc2C#N)cc1 (stereo not drawn),2.52,
COc1ccccc1N1CCN(CCCNc2cc(=O)n(C)c(=O)n2C)CC1,,inactive
CCOC(=O)OCC/C(SC(=O)OCC)=C(\C)N(C=O)Cc1cnc(C)nc1N,-0.784,
O=[N+]([O-])c1nccn1CO[C@@H](CO)[C@H](O)CO,-0.438,

# Assay: qHTS for Inhibitors of the Functional Ribonucleoprotein Complex (vRNP) of Lassa (LASV) Arenavirus: Viability assay - alamar blue signal for LASV Primary Screen (AID 1347083); also: nearly all actives have a fitted effect of over 80% in size
# Conditions: cell viability, alamar blue fluorescence (LASV minigenome counter-screen); series mostly up to 57.5 µM; activity change, negative = reduced viability: at the top concentration
SMILES,"activity change, negative = reduced viability [%]",Potency
NC(=O)CC[C@@H](N)C(=O)O,0.528,
NC(N)=N/N=C/c1c(Cl)cccc1Cl,-19.7,
CCn1c(=O)c2c(nc(C=Cc3ccc(OC)c(OC)c3)n2C)n(CC)c1=O,-16.3,
CC[N+](CC)(CC)CCOC(=O)C(C1CCCC1)C1CCCC1,-4.15,
CCN(CC)CC(=O)Nc1c(C)cccc1C(=O)OC,5.91,
Cc1cc(=O)oc2cc(O)ccc12,,inactive
CCCC(C(=O)OCCN(CC)CC)(c1ccccc1)c1ccccc1,,inactive
O=C(Nc1ccc(S(=O)(=O)N2CCOCC2)cc1)c1cc(Cl)ccc1NS(=O)(=O)c1ccc(Cl)s1,4.29,
NCC1CCC(C(=O)Oc2ccc(CCC(=O)O)cc2)CC1 (stereo not drawn),-4.56,
O=C(OCc1ccccc1)c1ccc(O)cc1,5.65,
CC(=O)[C@H]1CC[C@H]2[C@@H]3CC=C4C[C@@H](O)CC[C@]4(C)[C@H]3CC[C@]12C,,inactive
O=C(O)[C@H](O)[C@@H](O)[C@H](O[C@@H]1O[C@H](CO)[C@H](O)[C@H](O)[C@H]1O)[C@H](O)CO,1.91,
O=C(NCC1CN(c2ccc(N3CCOCC3=O)cc2)C(=O)O1)c1ccc(Cl)s1 (stereo not drawn),,inactive
CCOC(=O)N1CCC(Nc2ccc(Cl)cc2N)CC1,-25.3,
CN1CCN(C2=Nc3cc(F)ccc3Cc3ccccc32)CC1,-5.2,
CCOc1ccc(NC(C)=O)cc1,5.78,
CC(C)(C)C(=O)C(Oc1ccc(Cl)cc1)n1ccnc1 (stereo not drawn),-0.594,
Fc1ccc(C(c2ccc(F)cc2)N2CCN(C/C=C/c3ccccc3)CC2)cc1,,inactive
Cn1cc(C(=O)[C@@H]2CCc3nc[nH]c3C2)c2ccccc21,0.857,
O=C(O)CNC(=O)c1ccccc1I,15,

SMILES,"activity change, negative = reduced viability [%]",Potency
CN(C)CCN1C(=O)c2ccccc2N(C)c2ccccc21,-0.193,
CCCCCN(CCCCC)C(=O)C(CCC(=O)O)NC(=O)c1ccc(Cl)c(Cl)c1 (stereo not drawn),,inactive
Cc1nc2sccn2c(=O)c1CCN1CCC(=C(c2ccc(F)cc2)c2ccc(F)cc2)CC1,,inactive
CCC1NC(=O)c2cc(S(N)(=O)=O)c(Cl)cc2N1 (stereo not drawn),5.29,
CCCc1ncc(C(=O)O)s1,9.42,
C[C@]12CC[C@@H]3c4ccc(O)cc4CC[C@H]3[C@@H]1C[C@@H](O)[C@@H]2O,-11.1,
Cc1ccc(Nc2c(F)cccc2Cl)c(CC(=O)O)c1,-5.25,
CC(C)(C)c1nnc(NS(=O)(=O)c2ccc(N)cc2)s1,-6.47,
CN(C)C(=O)Nc1ccc(Cl)c(Cl)c1,1.08,
O=C1C(CCS(=O)c2ccccc2)C(=O)N(c2ccccc2)N1c1ccccc1 (stereo not drawn),3.92,
C[C@H](CCC(=O)O)[C@H]1CC[C@H]2[C@@H]3C(=O)C[C@@H]4CC(=O)CC[C@]4(C)[C@H]3CC(=O)[C@]12C,11.9,
c1cnc(N2CCN(Cc3ccc4c(c3)OCO4)CC2)nc1,,inactive
c1ccc2c(c1)CCc1ccccc1N2,0.662,
CCCOC(=O)c1ccc(N)cc1,-15.7,
CC1=C(CC(=O)O)c2cc(F)ccc2/C1=C\c1ccc(S(C)=O)cc1 (stereo not drawn),-1.68,
CC1CC(=O)NN=C1c1ccc(NCC(C)(C)NCC(O)COc2cc(Cl)ccc2C#N)cc1 (stereo not drawn),3.02,
COc1ccccc1N1CCN(CCCNc2cc(=O)n(C)c(=O)n2C)CC1,,inactive
CCOC(=O)OCC/C(SC(=O)OCC)=C(\C)N(C=O)Cc1cnc(C)nc1N,-12.2,
O=[N+]([O-])c1nccn1CO[C@@H](CO)[C@H](O)CO,1.59,
